# Laboratory results published in publication PMC7862700, “An all-to-all approach to the identification of sequence-specific readers for epigenetic DNA modifications on cytosine”.
# Assays:
# Test in all cases: DAPPL (digital affinity profiling via proximity ligation, sequencing); 10 mM Tris-HCl pH 7.5, 50 mM NaCl, 1 mM DTT, 4% glycerol, room temperature, 30 min; GST-TFs on glutathione beads, 16-mer random dsDNA library, 0.1% formaldehyde crosslink after washing; high values mean tight binding
# FLI1 = biological target: T1, FLI1 (Homo sapiens, UniProt Q01543 1-452); settings: protein: recombinant; tags: N-terminal GST; dsDNA, one strand shown
# T1 sequence: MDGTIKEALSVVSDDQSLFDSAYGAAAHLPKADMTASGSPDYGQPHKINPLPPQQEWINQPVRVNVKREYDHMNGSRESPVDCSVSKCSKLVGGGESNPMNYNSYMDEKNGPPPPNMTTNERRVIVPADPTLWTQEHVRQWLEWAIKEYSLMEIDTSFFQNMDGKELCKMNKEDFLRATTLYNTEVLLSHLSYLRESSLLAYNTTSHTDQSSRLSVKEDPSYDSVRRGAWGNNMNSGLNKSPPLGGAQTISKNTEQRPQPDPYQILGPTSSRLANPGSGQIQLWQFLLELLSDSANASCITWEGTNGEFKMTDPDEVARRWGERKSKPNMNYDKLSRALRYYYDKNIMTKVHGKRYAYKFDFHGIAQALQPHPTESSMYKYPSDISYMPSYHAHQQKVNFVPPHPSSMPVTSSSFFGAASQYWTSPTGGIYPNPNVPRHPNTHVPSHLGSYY
# Summary of the method: (§1)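 A tag-only sample was pooled with DNA-barcoded human transcription factors that had been expressed in yeast as GST fusions and captured on glutathione beads. The pools were incubated for 30 min at room temperature with 200 nmole of a random double-stranded 16-mer DNA library in Tris/NaCl/DTT/glycerol buffer, then washed, crosslinked with 0.1% formaldehyde, proximity-ligated (BsaI/T4 ligase, 1 h, 37 °C), PCR-amplified and sequenced on an Illumina NextSeq500. Binding signal is each hexamer's read frequency for a factor divided by its frequency for the tag-only sample.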
# ELK1 = biological target: T2, ELK1 (Homo sapiens, UniProt P19419 1-428); settings: protein: recombinant; tags: N-terminal GST; dsDNA, one strand shown
# T2 sequence: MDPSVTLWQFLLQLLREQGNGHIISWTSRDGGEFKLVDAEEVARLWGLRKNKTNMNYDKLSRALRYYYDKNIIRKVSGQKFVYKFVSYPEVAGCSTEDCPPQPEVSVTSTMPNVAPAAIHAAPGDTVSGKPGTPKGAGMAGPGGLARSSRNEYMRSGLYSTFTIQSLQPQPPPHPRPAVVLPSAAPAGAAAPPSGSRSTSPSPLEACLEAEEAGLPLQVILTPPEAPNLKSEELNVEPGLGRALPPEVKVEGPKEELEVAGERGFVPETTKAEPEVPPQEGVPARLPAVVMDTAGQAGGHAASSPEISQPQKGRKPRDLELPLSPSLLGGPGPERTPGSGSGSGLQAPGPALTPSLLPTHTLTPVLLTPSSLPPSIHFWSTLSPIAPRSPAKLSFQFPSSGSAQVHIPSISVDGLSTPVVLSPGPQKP
# Summary of the method: as §1
# GABPA = biological target: T3, GABPA (Homo sapiens, UniProt Q06546 1-454); settings: protein: recombinant; tags: N-terminal GST; dsDNA, one strand shown
# T3 sequence: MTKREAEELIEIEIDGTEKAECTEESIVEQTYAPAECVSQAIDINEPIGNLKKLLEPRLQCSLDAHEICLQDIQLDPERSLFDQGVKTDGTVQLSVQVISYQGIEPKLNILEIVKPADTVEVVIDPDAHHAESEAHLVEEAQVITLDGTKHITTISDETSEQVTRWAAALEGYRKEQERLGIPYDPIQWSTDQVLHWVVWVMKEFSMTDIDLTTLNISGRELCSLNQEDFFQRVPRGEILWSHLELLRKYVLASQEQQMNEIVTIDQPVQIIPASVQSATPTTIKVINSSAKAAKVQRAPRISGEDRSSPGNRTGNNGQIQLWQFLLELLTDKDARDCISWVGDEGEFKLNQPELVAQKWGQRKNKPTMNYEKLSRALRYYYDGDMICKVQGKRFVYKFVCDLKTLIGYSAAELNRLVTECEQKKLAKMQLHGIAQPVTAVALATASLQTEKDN
# Summary of the method: as §1
# ERG = biological target: T4, ERG (Homo sapiens, UniProt P11308 1-479); settings: protein: recombinant; tags: N-terminal GST; dsDNA, one strand shown
# T4 sequence: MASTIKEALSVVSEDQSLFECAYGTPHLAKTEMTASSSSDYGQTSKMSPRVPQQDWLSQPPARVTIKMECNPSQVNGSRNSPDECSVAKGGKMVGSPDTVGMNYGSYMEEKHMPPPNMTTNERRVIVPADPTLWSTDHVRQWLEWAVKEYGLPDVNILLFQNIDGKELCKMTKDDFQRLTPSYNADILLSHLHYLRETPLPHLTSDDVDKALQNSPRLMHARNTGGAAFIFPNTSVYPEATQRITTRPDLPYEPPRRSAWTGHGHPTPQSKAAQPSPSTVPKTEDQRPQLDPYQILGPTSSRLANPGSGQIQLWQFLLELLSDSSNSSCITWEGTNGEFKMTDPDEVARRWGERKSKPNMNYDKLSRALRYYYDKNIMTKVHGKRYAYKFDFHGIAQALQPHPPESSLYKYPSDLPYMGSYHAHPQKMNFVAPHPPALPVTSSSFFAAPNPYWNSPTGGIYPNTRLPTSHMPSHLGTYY
# Summary of the method: as §1
# ELF1 = ELF1 (Homo sapiens, UniProt P32519 1-619); settings: protein: recombinant; tags: N-terminal GST; dsDNA, one strand shown
# Chain of ELF1 (P32519 whole entry): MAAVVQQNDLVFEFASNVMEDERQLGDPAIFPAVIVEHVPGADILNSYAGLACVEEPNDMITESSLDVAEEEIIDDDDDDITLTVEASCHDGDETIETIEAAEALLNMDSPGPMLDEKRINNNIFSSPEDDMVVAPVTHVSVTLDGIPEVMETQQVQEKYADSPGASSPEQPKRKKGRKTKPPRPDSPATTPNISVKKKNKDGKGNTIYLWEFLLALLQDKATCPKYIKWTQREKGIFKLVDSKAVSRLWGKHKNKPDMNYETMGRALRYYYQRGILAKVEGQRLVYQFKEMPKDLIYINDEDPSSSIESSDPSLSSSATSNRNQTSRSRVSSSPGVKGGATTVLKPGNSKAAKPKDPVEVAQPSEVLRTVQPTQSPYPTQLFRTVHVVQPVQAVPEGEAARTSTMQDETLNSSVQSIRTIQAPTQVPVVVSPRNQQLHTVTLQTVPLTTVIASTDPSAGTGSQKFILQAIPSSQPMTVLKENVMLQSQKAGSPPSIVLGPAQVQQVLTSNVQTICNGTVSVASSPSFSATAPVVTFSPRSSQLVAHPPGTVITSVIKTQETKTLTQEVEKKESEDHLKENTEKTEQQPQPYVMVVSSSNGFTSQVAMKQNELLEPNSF
# Summary of the method: as §1
# EHF = biological target: T5, EHF (Homo sapiens, UniProt Q9NZC4 1-300); settings: protein: recombinant; tags: N-terminal GST; dsDNA, one strand shown
# T5 sequence: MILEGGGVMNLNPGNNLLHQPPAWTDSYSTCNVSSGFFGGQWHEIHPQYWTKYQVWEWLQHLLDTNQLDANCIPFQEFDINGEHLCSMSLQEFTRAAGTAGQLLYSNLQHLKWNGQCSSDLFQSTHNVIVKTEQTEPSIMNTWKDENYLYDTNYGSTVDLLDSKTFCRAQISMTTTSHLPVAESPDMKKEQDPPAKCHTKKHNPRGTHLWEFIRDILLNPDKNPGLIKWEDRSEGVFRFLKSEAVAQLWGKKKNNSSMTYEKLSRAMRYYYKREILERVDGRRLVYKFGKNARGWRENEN
# Summary of the method: as §1
# SPI1 = SPI1 (Homo sapiens, UniProt P17947 1-270); settings: protein: recombinant; tags: N-terminal GST; dsDNA, one strand shown
# Summary of the method: as §1
# SPIB = SPIB (Homo sapiens, UniProt Q01892 1-262); settings: protein: recombinant; tags: N-terminal GST; dsDNA, one strand shown
# Chain of SPIB (Q01892 whole entry): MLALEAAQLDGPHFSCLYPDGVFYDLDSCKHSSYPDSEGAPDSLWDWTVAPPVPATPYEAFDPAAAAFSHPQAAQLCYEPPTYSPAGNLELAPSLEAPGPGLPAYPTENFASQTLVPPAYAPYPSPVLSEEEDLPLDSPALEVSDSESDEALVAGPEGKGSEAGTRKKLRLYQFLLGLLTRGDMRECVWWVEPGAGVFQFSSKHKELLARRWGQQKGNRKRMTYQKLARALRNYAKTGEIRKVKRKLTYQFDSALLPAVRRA
# Summary of the method: as §1
# ELK3 = biological target: T6, ELK3 (Homo sapiens, UniProt P41970 1-407); settings: protein: recombinant; tags: N-terminal GST; dsDNA, one strand shown
# T6 sequence: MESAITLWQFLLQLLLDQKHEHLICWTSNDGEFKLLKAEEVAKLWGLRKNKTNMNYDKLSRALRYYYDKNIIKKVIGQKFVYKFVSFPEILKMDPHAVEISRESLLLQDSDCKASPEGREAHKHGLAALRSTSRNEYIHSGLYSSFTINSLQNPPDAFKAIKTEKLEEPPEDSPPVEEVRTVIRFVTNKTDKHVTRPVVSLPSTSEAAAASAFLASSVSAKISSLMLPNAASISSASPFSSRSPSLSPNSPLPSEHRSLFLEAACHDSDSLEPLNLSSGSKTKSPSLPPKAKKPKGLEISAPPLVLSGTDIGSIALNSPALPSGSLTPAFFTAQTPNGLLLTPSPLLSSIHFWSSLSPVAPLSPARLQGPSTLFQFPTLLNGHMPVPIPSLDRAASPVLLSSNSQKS
# Summary of the method: as §1
# FEV = biological target: T7, FEV (Homo sapiens, UniProt Q99581 1-238); settings: protein: recombinant; tags: N-terminal GST; dsDNA, one strand shown
# T7 sequence: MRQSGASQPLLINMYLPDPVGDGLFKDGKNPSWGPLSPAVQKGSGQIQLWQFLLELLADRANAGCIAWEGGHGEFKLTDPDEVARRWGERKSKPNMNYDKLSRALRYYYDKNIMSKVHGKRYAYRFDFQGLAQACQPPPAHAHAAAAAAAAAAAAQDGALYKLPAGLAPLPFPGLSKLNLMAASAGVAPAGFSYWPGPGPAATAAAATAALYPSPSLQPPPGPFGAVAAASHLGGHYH
# Summary of the method: as §1
# ETV5 = ETV5 (Homo sapiens, UniProt P41161 1-510); settings: protein: recombinant; tags: N-terminal GST; dsDNA, one strand shown
# Chain of ETV5 (P41161 whole entry): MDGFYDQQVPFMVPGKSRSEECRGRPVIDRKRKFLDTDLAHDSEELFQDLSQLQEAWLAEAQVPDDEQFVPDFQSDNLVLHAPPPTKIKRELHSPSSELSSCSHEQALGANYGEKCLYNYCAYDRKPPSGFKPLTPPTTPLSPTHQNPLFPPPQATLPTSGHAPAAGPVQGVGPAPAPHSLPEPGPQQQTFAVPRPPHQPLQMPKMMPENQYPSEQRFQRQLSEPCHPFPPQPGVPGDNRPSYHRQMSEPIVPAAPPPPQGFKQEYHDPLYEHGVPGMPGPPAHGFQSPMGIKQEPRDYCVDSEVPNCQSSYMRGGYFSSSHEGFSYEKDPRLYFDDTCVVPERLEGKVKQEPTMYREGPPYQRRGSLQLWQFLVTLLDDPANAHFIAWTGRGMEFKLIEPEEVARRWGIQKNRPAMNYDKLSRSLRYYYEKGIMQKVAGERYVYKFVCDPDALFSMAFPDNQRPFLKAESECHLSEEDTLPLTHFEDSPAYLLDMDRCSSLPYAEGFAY
# Summary of the method: as §1
# HSF1 = HSF1 (Homo sapiens, UniProt Q00613 1-529); settings: protein: recombinant; tags: N-terminal GST; chain copies: 3; dsDNA, one strand shown
# Chain of HSF1 (Q00613 whole entry): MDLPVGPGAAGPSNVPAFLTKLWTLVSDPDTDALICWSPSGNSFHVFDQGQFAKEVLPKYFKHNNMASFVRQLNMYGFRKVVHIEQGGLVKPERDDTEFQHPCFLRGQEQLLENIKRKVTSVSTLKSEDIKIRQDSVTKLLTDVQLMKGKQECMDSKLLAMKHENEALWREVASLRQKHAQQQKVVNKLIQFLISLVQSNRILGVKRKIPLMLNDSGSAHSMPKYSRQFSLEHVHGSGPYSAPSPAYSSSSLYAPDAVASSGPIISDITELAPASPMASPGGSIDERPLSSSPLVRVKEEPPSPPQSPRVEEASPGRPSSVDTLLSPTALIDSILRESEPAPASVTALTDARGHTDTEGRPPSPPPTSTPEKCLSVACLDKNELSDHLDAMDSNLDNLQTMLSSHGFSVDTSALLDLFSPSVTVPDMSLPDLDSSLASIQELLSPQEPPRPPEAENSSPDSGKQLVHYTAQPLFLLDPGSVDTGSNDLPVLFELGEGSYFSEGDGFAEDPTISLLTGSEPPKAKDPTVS
# Summary of the method: as §1
# SPIC = biological target: T8, SPIC (Homo sapiens, UniProt Q8N5J4 1-248); settings: protein: recombinant; tags: N-terminal GST; dsDNA, one strand shown
# T8 sequence: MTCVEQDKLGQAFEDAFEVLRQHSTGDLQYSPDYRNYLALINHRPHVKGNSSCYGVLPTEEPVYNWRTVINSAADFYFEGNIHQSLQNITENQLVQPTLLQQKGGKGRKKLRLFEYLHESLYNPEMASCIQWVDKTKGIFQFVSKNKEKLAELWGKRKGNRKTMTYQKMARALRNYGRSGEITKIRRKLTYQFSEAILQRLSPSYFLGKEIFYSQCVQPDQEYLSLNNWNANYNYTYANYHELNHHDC
# Summary of the method: as §1
# ELF4 = ELF4 (Homo sapiens, UniProt Q99607 1-663); settings: protein: recombinant; tags: N-terminal GST; dsDNA, one strand shown
# Chain of ELF4 (Q99607 whole entry): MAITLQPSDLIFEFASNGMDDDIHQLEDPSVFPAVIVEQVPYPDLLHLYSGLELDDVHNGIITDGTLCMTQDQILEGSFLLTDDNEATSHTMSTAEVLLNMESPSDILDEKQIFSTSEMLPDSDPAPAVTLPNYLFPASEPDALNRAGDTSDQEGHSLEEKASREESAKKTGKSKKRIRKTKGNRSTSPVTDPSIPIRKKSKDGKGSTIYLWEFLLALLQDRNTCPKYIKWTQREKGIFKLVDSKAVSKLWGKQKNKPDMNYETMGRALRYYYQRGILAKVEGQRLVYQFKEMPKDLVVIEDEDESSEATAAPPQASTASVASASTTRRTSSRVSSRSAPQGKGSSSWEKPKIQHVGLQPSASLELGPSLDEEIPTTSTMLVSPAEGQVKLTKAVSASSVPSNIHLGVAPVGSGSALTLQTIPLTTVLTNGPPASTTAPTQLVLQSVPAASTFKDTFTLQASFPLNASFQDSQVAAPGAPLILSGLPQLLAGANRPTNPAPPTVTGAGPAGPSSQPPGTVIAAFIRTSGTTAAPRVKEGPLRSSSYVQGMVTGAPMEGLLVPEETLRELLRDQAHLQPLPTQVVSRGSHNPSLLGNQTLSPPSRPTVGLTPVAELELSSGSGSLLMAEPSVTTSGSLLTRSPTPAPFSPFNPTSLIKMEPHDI
# Summary of the method: as §1
# ELK4 = biological target: T9, ELK4 (Homo sapiens, UniProt P28324-2 1-405); settings: protein: recombinant; tags: N-terminal GST; dsDNA, one strand shown
# T9 sequence: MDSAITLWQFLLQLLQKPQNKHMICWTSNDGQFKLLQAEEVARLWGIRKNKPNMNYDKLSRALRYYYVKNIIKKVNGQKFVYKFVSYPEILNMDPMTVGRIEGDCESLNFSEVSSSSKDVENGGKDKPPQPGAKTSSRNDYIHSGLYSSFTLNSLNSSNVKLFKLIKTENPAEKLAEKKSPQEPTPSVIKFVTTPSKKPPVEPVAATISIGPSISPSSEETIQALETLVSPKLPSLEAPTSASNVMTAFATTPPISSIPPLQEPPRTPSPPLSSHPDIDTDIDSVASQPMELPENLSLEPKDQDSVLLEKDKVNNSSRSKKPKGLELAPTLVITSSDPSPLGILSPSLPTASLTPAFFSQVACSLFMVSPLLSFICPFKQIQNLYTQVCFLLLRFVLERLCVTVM
# Summary of the method: as §1
# ETV2 = biological target: T10, ETV2 (Homo sapiens, UniProt O00321 1-342); settings: protein: recombinant; tags: N-terminal GST; dsDNA, one strand shown
# T10 sequence: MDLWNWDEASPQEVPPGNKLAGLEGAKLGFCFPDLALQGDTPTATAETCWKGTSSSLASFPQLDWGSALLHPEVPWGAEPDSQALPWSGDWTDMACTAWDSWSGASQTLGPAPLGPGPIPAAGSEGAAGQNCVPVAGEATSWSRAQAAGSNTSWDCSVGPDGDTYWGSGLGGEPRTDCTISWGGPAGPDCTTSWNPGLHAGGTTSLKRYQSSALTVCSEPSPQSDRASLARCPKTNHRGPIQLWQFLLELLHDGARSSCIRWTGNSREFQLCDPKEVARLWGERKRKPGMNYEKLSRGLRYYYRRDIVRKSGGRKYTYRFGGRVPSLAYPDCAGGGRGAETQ
# Summary of the method: as §1
# ELF3 = biological target: T11, ELF3 (Homo sapiens, UniProt P78545 1-371); settings: protein: recombinant; tags: N-terminal GST; dsDNA, one strand shown
# T11 sequence: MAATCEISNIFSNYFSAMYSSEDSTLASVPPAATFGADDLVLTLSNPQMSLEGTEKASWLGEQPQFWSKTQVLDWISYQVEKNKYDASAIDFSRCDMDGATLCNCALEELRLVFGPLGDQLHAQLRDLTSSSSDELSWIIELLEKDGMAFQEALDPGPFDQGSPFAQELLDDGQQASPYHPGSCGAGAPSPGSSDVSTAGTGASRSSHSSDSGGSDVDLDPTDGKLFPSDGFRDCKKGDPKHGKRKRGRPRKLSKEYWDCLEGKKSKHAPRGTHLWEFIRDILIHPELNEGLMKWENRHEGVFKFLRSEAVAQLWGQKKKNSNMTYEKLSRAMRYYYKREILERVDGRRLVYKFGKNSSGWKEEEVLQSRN
# Summary of the method: as §1
# CRX = CRX (Homo sapiens, UniProt O43186 1-299); settings: protein: recombinant; tags: N-terminal GST; dsDNA, one strand shown
# Chain of CRX (O43186 whole entry): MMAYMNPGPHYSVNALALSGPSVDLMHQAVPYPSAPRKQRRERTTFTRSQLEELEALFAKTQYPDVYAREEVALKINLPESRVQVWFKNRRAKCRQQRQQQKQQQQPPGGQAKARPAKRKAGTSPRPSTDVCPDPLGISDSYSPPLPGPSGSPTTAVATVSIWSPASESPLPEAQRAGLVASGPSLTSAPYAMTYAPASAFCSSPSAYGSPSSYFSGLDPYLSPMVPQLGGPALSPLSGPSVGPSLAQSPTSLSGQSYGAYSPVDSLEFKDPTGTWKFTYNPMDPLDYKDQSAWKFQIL
# Summary of the method: as §1
# ETV1 = ETV1 (Homo sapiens, UniProt P50549 1-477); settings: protein: recombinant; tags: N-terminal GST; dsDNA, one strand shown
# Chain of ETV1 (P50549 whole entry): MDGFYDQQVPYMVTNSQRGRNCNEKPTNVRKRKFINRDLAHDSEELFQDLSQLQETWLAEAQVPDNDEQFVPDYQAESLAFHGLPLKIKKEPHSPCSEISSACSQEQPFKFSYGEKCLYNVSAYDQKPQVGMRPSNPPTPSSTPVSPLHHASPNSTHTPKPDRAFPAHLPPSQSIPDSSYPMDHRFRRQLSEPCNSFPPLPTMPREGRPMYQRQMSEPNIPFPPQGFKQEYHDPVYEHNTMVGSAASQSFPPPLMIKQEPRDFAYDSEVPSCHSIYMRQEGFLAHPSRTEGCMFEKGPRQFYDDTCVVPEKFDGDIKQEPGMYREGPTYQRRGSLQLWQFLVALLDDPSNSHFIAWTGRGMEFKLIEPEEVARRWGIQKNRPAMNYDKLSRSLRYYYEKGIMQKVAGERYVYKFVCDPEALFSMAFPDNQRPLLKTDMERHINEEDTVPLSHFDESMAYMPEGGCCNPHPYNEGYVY
# Summary of the method: as §1
sequence,measurement,setting,value
CTCCTA,binding signal,FLI1,"1.47 fold enrichment (6-mer frequency, TF over GST control)"
same,binding signal,ELK1,"1.19 fold enrichment (6-mer frequency, TF over GST control)"
same,binding signal,GABPA,"1.38 fold enrichment (6-mer frequency, TF over GST control)"
same,binding signal,ERG,"1.22 fold enrichment (6-mer frequency, TF over GST control)"
same,binding signal,ELF1,"1.24 fold enrichment (6-mer frequency, TF over GST control)"
same,binding signal,EHF,"1.25 fold enrichment (6-mer frequency, TF over GST control)"
same,binding signal,SPI1,"1.46 fold enrichment (6-mer frequency, TF over GST control)"
same,binding signal,SPIB,"1.4 fold enrichment (6-mer frequency, TF over GST control)"
same,binding signal,ELK3,"1.24 fold enrichment (6-mer frequency, TF over GST control)"
same,binding signal,FEV,"1.32 fold enrichment (6-mer frequency, TF over GST control)"
same,binding signal,ETV5,"1.28 fold enrichment (6-mer frequency, TF over GST control)"
same,binding signal,HSF1,"1.39 fold enrichment (6-mer frequency, TF over GST control)"
same,binding signal,SPIC,"1.49 fold enrichment (6-mer frequency, TF over GST control)"
same,binding signal,ELF4,"1.44 fold enrichment (6-mer frequency, TF over GST control)"
same,binding signal,ELK4,"1.46 fold enrichment (6-mer frequency, TF over GST control)"
same,binding signal,ETV2,"1.24 fold enrichment (6-mer frequency, TF over GST control)"
same,binding signal,ELF3,"1.31 fold enrichment (6-mer frequency, TF over GST control)"
same,binding signal,CRX,"1.49 fold enrichment (6-mer frequency, TF over GST control)"
same,binding signal,ETV1,"1.29 fold enrichment (6-mer frequency, TF over GST control)"
